Reference: PubChem BioAssay (Tox21)
Records with an inconclusive call do not appear. A call without a number means that no potency is given here. Activity calls are given as the source filed them. Calls follow the shape of the dose curve; as a rule, active = well fitted activation curve with a large enough effect in the repeat runs; inconclusive = weak or mixed curves; inactive = flat fitted curve, though single readings scatter.

Test: A CellTox Green Cytotoxicity Assay to monitor cytotoxicity in HepG2 cells - 40 hour (AID 1224879); also: nearly all actives have a fitted effect of over 40% in size
Settings: CellTox Green fluorescence; series mostly up to 76.8 µM
Description: National Center for Advancing Translational Sciences [NCATS]
NIH Chemical Genomics Center [NCGC]
U.S. Environmental Protection Agency [EPA]
National Institutes of Environmental Health Sciences [NIEHS]
National Toxicology Program [NTP]
Cell-based models are critical for drug discovery. Determining the natural cytotoxic effects resulting from test compounds is an essential research activity. A CellTox Green Cytotoxicity Assay to monitor cytotoxicity in real time of continues cell culture during 40 hours of the compound treatment was used to screen Tox21 10K library compounds in HepG2 cells. CellTox Green Cytotoxicity Assay is a nonlytic, homogeneous, biofluorescent method to measure cytotoxicity in cell culture after experimental manipulation. The assay system uses a proprietary asymmetric cyanine dye that is excluded from viable cells but preferentially stains the dead cell's DNA. […] Viable cells produce no appreciable increases in fluorescence. Therefore, the fluorescence signal produced by the binding interaction with dead cell DNA is proportional to cytotoxicity.
The mixture of HepG2 cell suspension and reagents were dispensed at 600cells/6 ul/well in 1536-well tissue culture treated black solid bottom plates using a Multidrop dispenser. After the assay plates were incubated at a 37 C/5% CO2 incubator for 5 hours, 23 nL of compounds dissolved in DMSO, positive and negative controls was transferred to the assay plate by a pintool work station. The plates were incubated at 37 C for 40 hours. The fluorescence intensity were measured at 0h, 8h, 16h, 24h, 32h and 40h time points using ViewLux plate reader during compound treatment.
Potency is read from the fitted curve at half-maximal effect.

| SMILES | Potency |
| --- | --- |
| NC(=O)c1ccccc1Cl | inactive |
| O=C1OC(O)C(C(Cl)Cl)=C1Cl (stereo not given) | 35.7 µM (active) |
| Nc1cccnc1N | inactive |
| Cc1ccc2nc(-c3ccc(N)cc3)sc2c1S(=O)(=O)O | inactive |
| Cc1cc(F)ccc1-c1cc(N2CC[C@@H](O)[C@H]2CO)ncc1N(C)C(=O)C(C)(C)c1cc(C(F)(F)F)cc(C(F)(F)F)c1 | 43 µM (active) |
| NCc1ccco1 | inactive |
| c1ccc2c(c1)-c1ccc3ccc4cccc5cc-2c1c3c45 | 9.52 µM (active) |
| CN1CCN(CCCN2c3ccccc3Sc3ccc(Cl)cc32)CC1 | 23.9 µM (active) |
| CCN(CC)c1ccc(N=Nc2ccccc2)cc1 | inactive |
| Cc1ccc(C2OC[C@@H]3OC(c4ccc(C)cc4)O[C@H]([C@H](O)CO)[C@@H]3O2)cc1 (stereo not given in full) | inactive |
| CCn1c2ccccc2c2ccccc21 | inactive |
| Cc1ccc2n[nH]nc2c1 | inactive |
| O=C1OC(=O)c2cc(-c3ccc4c(c3)C(=O)OC4=O)ccc21 | inactive |
| c1ccc(-c2ccccc2-c2ccccc2)cc1 | inactive |
| Oc1ccc(Cl)cc1C1CCCC1 | 54.9 µM (active) |
| CCC(O)CO (stereo not given) | inactive |
| CCCC(C)C=O (stereo not given) | inactive |
| SC1CCCCC1 | inactive |
| Brc1cc(Br)cc(Br)c1 | inactive |
| Cn1c(=O)[nH]c2ncn(C)c2c1=O | inactive |

| SMILES | Potency |
| --- | --- |
| S=C1NC=NC2N=CNC12 (stereo not given) | inactive |
| CCOC(=O)C1=NN(c2ccc(Cl)cc2Cl)C(C)(C(=O)OCC)C1 (stereo not given) | inactive |
| C=C(C)C1CCC(C)CC1O (stereo not given) | inactive |
| C=COCCCC | inactive |
| Cc1c(Cl)c(=O)oc2cc(O)ccc12 | inactive |
| CCOC(=O)[C@H](O)[C@@H](O)C(=O)OCC | inactive |
| CC/C=C\C/C=C\C/C=C\CCCCCCCC(=O)OC | inactive |
| Oc1cccc2c(O)cccc12 | inactive |
| O=C1C=CC(=O)N1c1cccc(N2C(=O)C=CC2=O)c1 | 12.3 µM (active) |
| Cc1cc(C)c(O)c(C(C)(C)C)c1 | inactive |
| C=CC(=O)O[C@H]1C[C@@H]2CC[C@@]1(C)C2(C)C | inactive |
| CC(Cc1ccc(O)c(O)c1)C(C)Cc1ccc(O)c(O)c1 (stereo not given) | 43.6 µM (active) |
| ClC(c1ccccc1)(c1ccccc1)c1ccccc1 | inactive |
| COc1cc([C@@H]2c3cc4c(cc3[C@@H](O[C@@H]3O[C@@H]5CO[C@@H](C)O[C@H]5[C@H](O)[C@H]3O)[C@H]3COC(=O)[C@H]23)OCO4)cc(OC)c1O | 48.4 µM (active) |
| CC(C)C(=O)C(C)C | inactive |
| CCCCCCCCc1ccc(Nc2ccc(CCCCCCCC)cc2)cc1 | inactive |
| Cc1ccc(S(=O)(=O)C(I)I)cc1 | 24.5 µM (active) |
| Cc1cccc2c1ccc1ccccc12 | inactive |
| Nc1cc([N+](=O)[O-])cc(Cl)c1O | inactive |
| CCCC(=O)c1cc(O)c(O)cc1O | inactive |
